In PubChem BioAssay (NCI):
This is part of a sample that, as a whole, favours compounds with a hit. Of some 83,000 tested, about 20% had one in any assay.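 Method: cells in 96-well plates; compound added at one concentration; 48 h incubation; percent growth measured; values under 10 scored active.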 The source made the active and inactive calls.

Tests used:
Test in all cases: NCI-60 one-dose screen, 48 h (100 = growth as untreated, 0 = no growth, -100 = all killed)
[1] = test system: HCT-15 colon; conditions: 10 µM unless noted
[2] = test system: HT29 colon; conditions: 10 µM unless noted
[3] = test system: SNB-75 CNS; conditions: 10 µM unless noted
[4] = test system: SNB-19 CNS; conditions: 10 µM unless noted
[5] = test system: U251 CNS; conditions: 10 µM unless noted
[6] = test system: PC-3 prostate; conditions: 10 µM unless noted
[7] = test system: SK-MEL-5 melanoma; conditions: 10 µM unless noted
[8] = test system: UACC-62 melanoma; conditions: 10 µM unless noted
[9] = test system: LOX IMVI melanoma; conditions: 10 µM unless noted
[10] = test system: SK-MEL-28 melanoma; conditions: 10 µM unless noted
[11] = test system: SK-MEL-2 melanoma; conditions: 10 µM unless noted
[12] = test system: EKVX NSCLC; conditions: 10 µM unless noted
[13] = test system: SN12C renal; conditions: 10 µM unless noted
[14] = test system: UO-31 renal; conditions: 10 µM unless noted
[15] = test system: TK-10 renal; conditions: 10 µM unless noted
[16] = test system: ACHN renal; conditions: 10 µM unless noted
[17] = test system: CAKI-1 renal; conditions: 10 µM
[18] = test system: CCRF-CEM leukemia; conditions: 10 µM unless noted
[19] = test system: MOLT-4 leukemia; conditions: 10 µM unless noted
[20] = test system: A498 renal; conditions: 10 µM unless noted

Measured: growth

COC[C@]12CC[C@@H](C)[C@H](C)[C@H]1C1=CC[C@@H]3[C@@]4(C)CCCNC(C)(C)[C@@H]4CC[C@@]3(C)[C@]1(C)CC2
active: [1] 8.12% | [2] 0.874% | [5] -34.8% | [9] -87.8% | [10] -59.6% | [19] 5.72%
inactive: [3] 105% | [4] 47.8% | [6] 18.4% | [7] 35.6% | [8] 17.2% | [11] 58.5% | [12] 57.8% | [13] 23.2% | [14] 60.2% | [15] 61.9% | [16] 30.7% | [17] 35% | [18] 17%

COc1ccc(Cn2cc3c(c2-c2ccccc2)CCCc2cnoc2-3)cc1
inactive: [1] 32.5% | [2] 20.4% | [3] 51.2% | [4] 61% | [5] 57.7% | [6] 60% | [7] 50.1% | [8] 42.7% | [9] 53.5% | [10] 62% | [11] 80.2% | [12] 69.2% | [13] 79.8% | [14] 57.1% | [15] 91.8% | [16] 58.9% | [17] 46.1% | [18] 61.3% | [19] 61.7%

O=S(=O)(NCCCNc1nccc(-n2cnc3ccccc32)n1)c1ccc(F)cc1
active: [7] 2.63%
inactive: [1] 82.8% | [2] 92.8% | [3] 82.5% | [4] 92.6% | [5] 93.8% | [6] 69.3% | [8] 61.6% | [9] 74% | [10] 97.9% | [11] 85.8% | [12] 61.2% | [13] 89% | [14] 59.3% | [15] 91.9% | [16] 81.1% | [17] 71% | [18] 49.1% | [19] 33.2%

O=C(COc1cccc2cccnc12)Nc1ccc(C(=O)/C=C/c2ccc(Cl)cc2)cc1
inactive: [1] 70% | [2] 86.5% | [3] 96% | [4] 87.2% | [5] 92.2% | [6] 89.2% | [7] 83.7% | [8] 72.6% | [9] 47.5% | [10] 101% | [11] 96.2% | [12] 80.9% | [13] 86% | [14] 67.7% | [15] 104% | [16] 94% | [17] 76.2% | [18] 83.3% | [19] 67.7%

Cn1cc(-c2nnc(N)nc2-c2cn(C)c3ccc(F)cc23)c2cc(F)ccc21
inactive: [1] 91.8% | [2] 63.3% | [3] 64.4% | [4] 91% | [5] 83.2% | [6] 95.2% | [7] 91% | [8] 94.6% | [9] 98.4% | [10] 103% | [11] 97% | [12] 101% | [13] 89.2% | [14] 82.6% | [15] 91.4% | [16] 100% | [17] 79.7% | [18] 100% | [19] 79.1%

N#Cc1c(NC(=O)c2ccc(F)c(Cl)c2)sc2c1CCC(=O)C2
inactive: [4] 15.1% | [5] 11.6% | [11] 18.3% | [12] 13.1% | [15] 15.3%
active: [1] -38.6% | [2] 8.89% | [3] -0.913% | [6] -19.8% | [7] -75.6% | [8] -69.7% | [9] -16.1% | [10] -66.9% | [13] 4.43% | [14] -99% | [16] -98.8% | [17] -67% | [18] 8.21% | [19] 3.13%

COc1ccc(-c2cc(-c3ccc(Cl)cc3)nc3nc(N)nn23)cc1
inactive: [1] 90.2% | [2] 99.5% | [3] 104% | [4] 91.5% | [5] 91% | [6] 106% | [7] 93.6% | [8] 92.8% | [9] 105% | [10] 116% | [11] 103% | [12] 99.3% | [13] 97.6% | [14] 81% | [15] 93.2% | [16] 96.3% | [17] 83.7% | [18] 95% | [19] 89%

C#CCOc1ccc(C(Nc2ccc(Cl)cc2)c2nnnn2C2CCCCC2)cc1 (centres undefined)
inactive: [1] 80% | [2] 92% | [3] 87.4% | [4] 89.5% | [5] 86.9% | [6] 75.2% | [7] 92.3% | [8] 72.4% | [9] 81.4% | [10] 102% | [11] 91.4% | [12] 53.9% | [13] 85.9% | [14] 64.9% | [15] 95% | [16] 96.2% | [17] 50.3% | [18] 91% | [19] 72.5%

COC(=O)[C@@]1(C)CC[C@]2(C)CC[C@]3(C)C(=CC(=O)[C@@H]4[C@@]5(C)Cc6c(n(CC#CCN7CCN(C)CC7)c7ccccc67)C(C)(C)[C@@H]5CC[C@]43C)[C@@H]2C1
active: [1] 2.6% | [9] -91.6%
inactive: [2] 14.4% | [3] 100% | [4] 54.3% | [5] 57.5% | [6] 62.1% | [7] 87.2% | [8] 97.7% | [10] 105% | [11] 101% | [12] 92.4% | [13] 73.5% | [14] 65.7% | [15] 119% | [16] 89.4% | [17] 64.7% | [18] 48% | [19] 16.9%

C=C(C)C(=O)O[C@H]1C[C@@]2(C)OC(=CC2=O)[C@H](C)[C@H](O)[C@H]2OC(=O)C(=C)[C@@H]21
inactive: [1] 32.6% | [2] 95.6% | [3] 77.2% | [4] 106% | [5] 86.6% | [6] 79.7% | [7] 88.2% | [8] 52.3% | [9] 57.7% | [10] 61.7% | [11] 43.1% | [12] 73.6% | [13] 73.9% | [14] 53.9% | [16] 31.9% | [20] 131% | [19] 76.6%
active: [18] 7.85%

CC[C@H](C)[C@H]1NC(=O)[C@@H]([C@H](O)C(C)C)NC(=O)[C@@H](C)N(C)C(=O)[C@H](C)N(C)C(=O)[C@H](CC(C)C)NC(=O)[C@H](CC(C)C)N(C)C(=O)[C@H](C)N(C)C1=O
inactive: [3] 11.2%
active: [1] 1.74% | [2] 3.09% | [4] 5.15% | [5] 1.21% | [6] 5.5% | [7] -12.4% | [8] -3.83% | [9] -1.35% | [10] -9.11% | [11] -27% | [12] -4.22% | [13] 2.49% | [14] 5.19% | [15] 1.97% | [16] 5.95% | [20] 5.77% | [18] 4.88% | [19] 1.68%

CCN1C/C(=N\S(=O)(=O)c2ccccc2)N(CC)C1=S
inactive: [1] 101% | [2] 108% | [3] 91.3% | [4] 98.2% | [5] 97.4% | [6] 110% | [7] 102% | [8] 95.2% | [9] 99.3% | [10] 104% | [11] 104% | [12] 99% | [13] 98.1% | [14] 89.9% | [15] 100% | [16] 102% | [17] 95.3% | [19] 101%

IP(CCCCCCCCCCSc1n(Cc2ccc3ccccc3c2)c(-c2ccccc2)c(-c2ccccc2)[n+]1Cc1ccc2ccccc2c1)(c1ccccc1)(c1ccccc1)c1ccccc1
active: [1] -68.3% | [2] -59.4% | [3] -52.6% | [4] -84.8% | [5] -68.5% | [6] -80.4% | [7] -98.3% | [8] -73.6% | [9] -78.1% | [10] -83.7% | [11] -59.5% | [12] -68.2% | [13] -72.2% | [14] -4.18% | [15] -68.3% | [16] -28% | [17] -91.4% | [18] -33.7% | [19] -53.6%

COc1ccc(C(=O)n2cc(C=O)c3ccccc32)cc1
inactive: [1] 87.9% | [2] 118% | [3] 99% | [4] 87.5% | [5] 93.9% | [6] 90.5% | [7] 98.1% | [8] 81.6% | [9] 76.2% | [10] 102% | [11] 104% | [12] 97.6% | [13] 94.7% | [15] 123% | [16] 92.4% | [17] 85% | [20] 122% | [18] 103% | [19] 101%
